Hits are enriched below; roughly 12% of the tested compounds scored in any of these assays.
PI5P4Ka inh = inhibitors of human PI5P4K alpha; P48426; PI5P4Kalpha enzyme, ADP-Glo luminescence, 60 min; hits give low values; max response, %; actives 1.2% (n = 330,000); AID 652105; active = max response of -50% or lower; inconclusive = between -30% and -50%; inactive = -30% or higher; note: value at the top dose of about 77 µM
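Controls without substrate or without enzyme flank wells where PI5P4Kalpha converts substrate using 5 microM ATP (final). Incubation lasts 60 minutes at room temperature; ADP formed is read by ADP-Glo luminescence.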
BAZ2B inh = BAZ2B (human) inhibition; AlphaScreen BAZ2B-H3K14Ac peptide displacement; Potency, µM (top dose mostly 114 µM), hits mostly inhibitors; actives 4.4% (n = 360,000); AID 504333; note: nearly all actives have a fitted effect of over 60% in size
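AlphaScreen displacement: compounds (up to 110uM) incubated 30 min at room temperature with a preformed 50 nM BAZ2B/50 nM biotinylated H3K14Ac peptide complex in PBS pH 7.4 with Tween-20. Donor and acceptor beads at 10 ug/mL final added, 20 min light-protected before reading.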
HP1b chromo inh = blocks HP1-beta chromodomain binding to methylated histone tails. actives 0.56% (n = 390,000). P83916. AlphaScreen HP1-beta / biotin-H3K9me3 peptide binding. Potency, µM (highest dose often 114 µM), actives largely listed as inhibitors; note: nearly all actives have a fitted effect of over 70% in size
Target sequence (P83916 whole entry, looked up): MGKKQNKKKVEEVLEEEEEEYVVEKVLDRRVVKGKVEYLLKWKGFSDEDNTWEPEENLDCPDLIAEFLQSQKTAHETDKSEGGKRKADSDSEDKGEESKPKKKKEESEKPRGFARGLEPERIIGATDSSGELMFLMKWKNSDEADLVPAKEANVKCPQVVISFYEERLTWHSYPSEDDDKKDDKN
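HP1-beta protein (50 nM final) preincubated 30 min at room temperature with biotinylated H3(1-18)K9me3 peptide (50 nM) in PBS pH 7.4, 0.01% Tween-20, then compound added for 30 min. AlphaScreen streptavidin donor/nickel chelate acceptor beads (10 ug/mL final), 30 min dark, luminescence read.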
G9a block = inhibitors of human histone lysine methyltransferase G9a. Potency, µM (top dose mostly 102 µM), hits mostly inhibitors. actives 8.8% (n = 350,000). Q96KQ7. G9a H3K9 monomethylation, AlphaScreen, 2 h; note: nearly all actives have a fitted effect of over 75% in size
Target sequence (Q96KQ7 913-1193 limits assumed): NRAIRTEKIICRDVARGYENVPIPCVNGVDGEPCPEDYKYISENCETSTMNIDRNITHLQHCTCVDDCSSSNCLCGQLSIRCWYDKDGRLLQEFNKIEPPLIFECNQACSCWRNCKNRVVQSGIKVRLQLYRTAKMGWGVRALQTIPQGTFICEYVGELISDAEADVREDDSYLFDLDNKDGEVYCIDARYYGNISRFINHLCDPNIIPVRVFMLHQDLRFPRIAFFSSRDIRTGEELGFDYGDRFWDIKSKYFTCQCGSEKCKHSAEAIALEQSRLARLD
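Chemiluminescent proximity detection of H3K9 monomethylation, read after 10 min bead incubation in the dark. Reaction: 20 nM G9a, 500 nM biotin-H3K9 peptide, 20 uM SAM cofactor, 2 h, room temperature, following 15 min enzyme-compound preincubation.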
JMJD2A Tudor = inhibitors of human JMJD2A Tudor domain | O75164 | AlphaScreen JMJD2A-Tudor / H3K4me3 peptide binding | Potency, µM (top dose mostly 114 µM), actives largely listed as inhibitors | actives 4.4% (n = 390,000) | AID 504339; note: nearly all actives have a fitted effect of over 50% in size
PLK1 PBD inh = PLK1 (human) polo-box domain binding inhibition; Plk1 PBD binding of FITC phosphopeptide, fluorescence polarization; Potency, µM, hits mostly inhibitors; actives 2.8% (n = 360,000); P53350; note: series mostly up to about 57 µM; nearly all actives have a fitted effect of over 65% in size
Each line names hits and unclear results; the compound was inactive in the other large screens. Unless noted, calls come from the whole dose curve; as a rule, active = well fitted curve in the direction sought with a large enough effect; inconclusive = small, poorly fitted or top-dose-only effect, or another doubt; inactive = no such curve, though single readings can be large; an effect the other way counts as inactive or inconclusive.

COC(=O)C(Cc1c[nH]c2ccccc12)NC(=O)COc1cccc(C)c1 (stereo unspecified)	none (no result: PI5P4Ka inh, PLK1 PBD inh)
N#CC1=C2Nc3ccccc3N2C(=O)NC1(c1ccccc1)C(F)(F)F (stereo unspecified)	HP1b chromo inh inconclusive, JMJD2A Tudor 56.2µM, PLK1 PBD inh 23.8µM
O=C(Cn1c(=O)nc(-c2ccccc2)c2ccccc21)N1CCN(c2ccc(F)cc2)CC1	none (no result: PI5P4Ka inh, PLK1 PBD inh)
CC(=O)OC[C@H]1O[C@@H](O/N=C/C[C@@H]2C=C[C@H](OC(C)=O)[C@@H](COC(C)=O)O2)[C@H](OC(C)=O)[C@@H](OC(C)=O)[C@@H]1OC(C)=O	G9a block 79.4µM (no result: PI5P4Ka inh, HP1b chromo inh, JMJD2A Tudor, PLK1 PBD inh)
CCOC(=O)CSc1nc2c([nH]c3ccccc32)c(=O)n1-c1ccc(OCC)cc1	JMJD2A Tudor inconclusive (no result: PI5P4Ka inh, PLK1 PBD inh)
CCN(C(=O)COC(=O)CSc1ccc(C)c(C)c1)C1CCS(=O)(=O)C1 (stereo unspecified)	none (no result: G9a block)
CCOc1ccccc1C(=O)N1CC(=O)Nc2ccc(Cl)cc2C1c1ccccc1 (stereo unspecified)	BAZ2B inh inconclusive, G9a block inconclusive (no result: PI5P4Ka inh, PLK1 PBD inh)
O=C(O)CN1C(=O)/C(=C\c2cc(Br)ccc2OCc2ccccc2F)SC1=S	BAZ2B inh 56µM, G9a block 40µM, JMJD2A Tudor 50µM, PLK1 PBD inh 19µM
COc1cccc(NC(=S)NCCc2ccccn2)c1	BAZ2B inh 56.2µM, G9a block 28.2µM
CCCCNC(=O)c1ccc2c(c1)ncn2-c1cc(OC)ccc1OC	G9a block inconclusive (no result: PI5P4Ka inh, PLK1 PBD inh)
Cn1c2ccccc2c2c(C(=O)N3CCN(c4cccc(Cl)c4)CC3)cn(C3CCCCC3)c(=O)c21	none (no result: PI5P4Ka inh, PLK1 PBD inh)
NS(=O)(=O)c1ccc(NC(=O)CSC2CCCCC2)cc1	G9a block inconclusive, JMJD2A Tudor 28.2µM, PLK1 PBD inh 29.9µM
Cc1cc(Nc2nn(C)c(N)c2C#N)ccc1F	PI5P4Ka inh -65.6
COC(=O)/C=C\C(C#N)(C#N)N=Cc1ccc(OC)cc1	PLK1 PBD inh 9.5µM (no result: BAZ2B inh, G9a block)
CCc1ccc(NC(=O)C(=O)NNC(=O)c2ccc(OC)cc2)cc1	none
COc1ccc(/C=N/N=C2/NC(=O)CC(C(=O)O)S2)cc1 (stereo unspecified)	G9a block inconclusive
COc1cccc(OCCCCn2c(-c3ccc(Cl)cc3)nc3ccccc3c2=O)c1	none (no result: PI5P4Ka inh, PLK1 PBD inh)
CCOC(=O)N1CCC(NC(=O)c2ccc3c(c2)N(Cc2ccc(Cl)cc2)C(=O)c2ccccc2S3(=O)=O)CC1	none (no result: PI5P4Ka inh, PLK1 PBD inh)
CCOC(=O)N/N=C\C=C\c1ccco1	G9a block inconclusive
Cn1nccc1C(=O)NC(=S)Nc1sc2c(c1C#N)CCCCC2	G9a block 50.1µM, PLK1 PBD inh inconclusive
CC(=O)Nc1ccc(Nc2ccc3nonc3c2[N+](=O)[O-])cc1	none
CC1CCc2c(sc(NC(=O)c3nc4ncccn4n3)c2C#N)C1 (stereo unspecified)	HP1b chromo inh inconclusive, G9a block 3.16µM, JMJD2A Tudor inconclusive, PLK1 PBD inh 4.74µM
CCC(C)(C)NC(=O)Cn1c(-c2ccccc2)cc(C(C)=O)c1C	BAZ2B inh inconclusive
O=C(c1cccs1)c1cn(CCOc2ccc(F)cc2)c2ccccc12	none (no result: PI5P4Ka inh, PLK1 PBD inh)
COc1cccc(Cn2c(=O)c(-c3cn(C)c4ccccc34)nc3cnc(OC)nc32)c1	none (no result: PI5P4Ka inh, BAZ2B inh, HP1b chromo inh, JMJD2A Tudor, PLK1 PBD inh)
Cc1onc(-c2ccccc2)c1C(=O)O/N=C(\N)c1ccc([N+](=O)[O-])o1	G9a block 45µM
COc1ccc(N2CCN(Cc3nnnn3C3CCCCC3)CC2)cc1	HP1b chromo inh inconclusive, G9a block 50µM
Cc1ccccc1CS(=O)(=O)c1nnc([C@H](CC(C)C)NC(=O)OC(C)(C)C)o1	G9a block 35µM, PLK1 PBD inh 8.9µM (no result: PI5P4Ka inh)
COc1cccc(NC(=O)Cn2c(=O)n(Cc3ccc4c(c3)OCO4)c(=O)c3oc4ccccc4c32)c1	none (no result: PI5P4Ka inh, PLK1 PBD inh)
Cc1cc(N2CCN(C)CC2)nc(=S)[nH]1	G9a block 40µM
CCn1cc(CN2CCc3c([nH]c4ccccc34)C2c2cccc(OC)c2)c(C)n1 (stereo unspecified)	BAZ2B inh 79µM, JMJD2A Tudor inconclusive (no result: G9a block)
COCCNC(=O)CSc1ccccc1C(=O)NC1CCSc2ccccc21 (stereo unspecified)	G9a block 35µM
COc1cccc(C(=O)NNC(=O)C(=O)N2CCCCC2)c1	G9a block 50µM
Cc1ccc(-c2nnn(CC(=O)N(Cc3ccco3)C(C(=O)NC(C)(C)C)c3cccs3)n2)o1 (stereo unspecified)	BAZ2B inh inconclusive, G9a block 13µM (no result: PI5P4Ka inh)
C=Cc1ccc(Cn2c(=O)cc(C)c3c(C)nn(-c4ccccc4)c32)cc1	none (no result: PI5P4Ka inh, PLK1 PBD inh)
COc1ccc(C2C(=O)N(C3CCC(C)CC3)CC(=O)N2C2CCCCC2)cc1OC (stereo unspecified)	none (no result: PI5P4Ka inh, PLK1 PBD inh)

Screening results deposited in PubChem by National Center for Advancing Translational Sciences (NCATS).
